# Where “and” joins values, the source holds several entries; their conditions need not be identical. Equal entries are not always repeated. Screen size: about 360,000 compounds; about 3,100 (0.86%) were called active.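 Rule for the calls: active = at least 50% inhibition at 5 µM, scaled per plate between neutral and stimulator controls; inactive = the rest.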 The entries come from a sample that favours actives as a whole.
# Experiment: inhibitors of PAF-induced NF-kB signaling, primary screen, cell-based, GFP fluorescence, uHTS (AID 588850);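 note: PAF is a Pseudomonas aeruginosa culture filtrate used as stimulus; plate controls were PAF-stimulated DMSO wells for no effect and unstimulated DMSO wells for full effect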
# Details: KKLEB NF-kB-GFP reporter, GFP fluorescence overnight, at 5 µM, stronger effect = higher value
row,SMILES,inhibition
1,O=C(COC(=O)c1ccc(Cl)nc1)NCc1ccc2c(c1)OCO2,-9.2% (inactive)
2,Cc1ccc(OC(=O)c2cncc(Br)c2)c(C)c1,1.1% (inactive)
3,O=C(NNC(=O)c1ccccc1O)c1ccccc1O,61.7% (active)
4,Cc1ccc(NC(=O)CN(C)C(=O)COC(=O)c2nccnc2N)cc1,-12.4% (inactive)
5,CCOP(=O)(OCC)C(Cc1ccccc1)N=C(c1ccccc1)c1ccccc1 (centres undefined),2.4% (inactive)
6,O=C1/C(=C\c2ccc([N+](=O)[O-])cc2)CS(=O)(=O)C/C1=C/c1ccc([N+](=O)[O-])cc1,98.2% (active)
7,COc1ccccc1/C=C/C=N/n1c(-c2ccc(Cl)cc2Cl)n[nH]c1=S,1.4% (inactive)
8,CCCCCC(=O)N1C[C@H](O)[C@@H](n2cc(COC(=O)c3ccccc3)nn2)C[C@@H]1c1ccc(C)cc1,-3.3% (inactive)
9,CC(=O)O[C@]1(C(C)=O)CC[C@H]2[C@@H]3C=C(C)C4=CC(=O)CC[C@]4(C)[C@H]3CC[C@@]21C,39.9% (inactive)
10,CC(=O)Nc1ccc(NC(=O)C(C)OC(=O)c2ccccc2C(=O)c2ccc(Cl)c([N+](=O)[O-])c2)cc1 (centres undefined),81.1% (active)
11,Oc1c(C(c2cccs2)N2CCN(c3ccc(F)cc3)CC2)sc2ncnn12 (centres undefined),17.4% (inactive)
12,COC(=O)c1scc(C)c1NC(=O)CSc1ccc(Cl)cc1,-3.3% (inactive)
13,O=C(c1ccccc1)N1CCN(C(=O)c2cc3nc(-c4ccccc4)cc(C(F)(F)F)n3n2)CC1,-4.4% (inactive)
14,CCc1ccc(N(CC(=O)NCc2cccnc2)S(=O)(=O)c2ccccc2)cc1,-37.4% (inactive)
15,CCN1C(=O)c2cccc3c(S(=O)(=O)Nc4ccccc4O)ccc1c23,-71.5% (inactive)
16,O=C(Nc1cccc2ccccc12)c1onc2c1CCCC2,-10.2% (inactive)
17,CN(C)c1ccnc2sc3c(=O)n(Cc4ccccc4)cnc3c12,80.2% (active)
18,CC1(C(=O)Nc2cccc3c2CCCC3)CCN1C(=O)CCc1ccc(Cl)cc1Cl (centres undefined),-16% (inactive)
19,COc1ccccc1CN(C)c1nnnn1-c1ccccc1,-3.9% (inactive)
20,Cc1cccc(C)c1NC(=S)N(Cc1cccnc1)Cc1ccccc1Cl,-1.1% (inactive)
21,COCCCNC(=S)N1CCN(c2nc(-c3cccc(OC)c3)cs2)CC1,-8.2% (inactive)
22,Cc1ccc(S(=O)(=O)N/N=C(\c2ccccc2)C2CC2)cc1,14.8% (inactive)
23,Cc1cc(C)c(-c2csc(NC(=O)CCCc3nc4ccccc4c(=O)[nH]3)n2)c(C)c1,-12.5% (inactive)
24,Cc1c(-c2ccccc2)n[nH]c1C(=O)N=Nc1c(O)[nH]c2ccccc12,-0.9% (inactive)

row,SMILES,inhibition
1,O=C(Nc1ccc(F)cc1)Nc1nnc([C@H]2C[C@H](O)[C@@H](CO)O2)s1,8% (inactive)
2,Cc1cc(NC(=O)CN2C(=O)NC(C)(CCc3ccccc3)C2=O)no1 (centres undefined),-2.5% (inactive)
3,Cc1nc2sccn2c(=O)c1S(=O)(=O)NCCc1ccccc1,-12.2% (inactive)
4,O=C(CSc1ncnc2scc(-c3ccccc3)c12)NCc1ccc2c(c1)OCO2,13.3% (inactive)
5,CC1(C)O[C@@H]2[C@H](O1)[C@@H](CO)O[C@H]2n1c(N2CCCCC2)nc2c(N)ncnc21,7.1% (inactive)
6,C[C@]12C=CC(=O)C=C1CC[C@@H]1[C@@H]2C(=O)C[C@@]2(C)[C@H]1CC[C@]2(O)C(=O)CO,21.5% (inactive) and 6.7% (inactive)
7,C=C(C)CNC(=O)c1ccc(OC2CCN(C(=O)COC)CC2)cc1,13.1% (inactive)
8,CCc1ccc(NC(=O)Nc2ccncc2)cc1,16.4% (inactive)
9,COc1cc(NC(=O)c2[nH]cnc2C(N)=O)cc(C(=O)Nc2cccc(C(F)(F)F)c2)c1,53.2% (active)
10,COc1cccc(/C=N/Nc2cc(C)nc(-c3ccccc3O)n2)c1O,89.8% (active)
11,S=c1[nH]nc2c3c4c(sc3ncn12)CCCC4,-4% (inactive)
12,O=C(COc1ccc(-n2cnnn2)cc1)Nc1ccccc1Cl,-3.5% (inactive)
13,NC(=O)c1sc2nc3c(c(-c4ccccc4)c2c1N)CCC3,78.3% (active)
14,Cc1cc(NC(=O)CS(=O)(=O)c2cn(C)c3ccccc23)no1,-0.5% (inactive)
15,CCOC(=O)c1nnn2c3ccccc3c(=O)n(C)c12,-25.2% (inactive)
16,CCN1CCC2(CC1)N=C(c1ccc(F)cc1)C(=S)N2C(=O)c1ccc(C)cc1,18% (inactive)
17,Cc1ccc(C(=O)OCC(=O)NCc2cc(C)c(O)c(C)c2)cc1S(=O)(=O)N1CCCCC1,-0.3% (inactive)
18,Cn1c(=O)c2c(n(Cc3ccccc3)c1=O)NC(=O)C2CC(=O)N1CCc2ccccc2C1 (centres undefined),18% (inactive)
19,COc1ccccc1CC(NC(C)=O)C(=O)NC1CCN(C(=O)Nc2ccccc2Cl)CC1 (centres undefined),2.1% (inactive)
20,CCN(CC)S(=O)(=O)c1ccc2c3c(cccc13)C(=O)S2,54.1% (active)
21,O=C(Nc1ccccc1)c1ccccc1Br,-3.5% (inactive)
22,CCCn1nc(C(=O)NNC(=O)CSCC(=O)Nc2cc(C)on2)c2ccccc2c1=O,16.2% (inactive)
23,COc1ccc(CN2CC[C@H]3C=CC[C@@H](C(=O)N4CCOCC4)[C@H]3C2=O)cc1OC,-24.1% (inactive)
24,O=C(Cn1c(NCCO)nc2ccccc21)c1ccc(Cl)cc1Cl,1.6% (inactive)

row,SMILES,inhibition
1,COc1cc(OC)cc(C(=O)Nc2ccc(-c3nc4ccccc4o3)c(O)c2)c1,-44.7% (inactive)
2,CC(=O)N(CN1C(=O)C2CC=CCC2C1=O)c1cccc(Cl)c1 (centres undefined),-5.3% (inactive)
3,O=Cc1ccc(OCc2cn3ccccc3n2)cc1,-22.3% (inactive)
4,COc1ccccc1-c1nnc2n1N=C(c1ccc(OC(F)F)c(OCC3CC3)c1)CS2,49.1% (inactive)
5,O=C(Nc1nnc(S(=O)(=O)N2CCOCC2)s1)c1cccc(Br)c1,13% (inactive)
6,CNC[C@H]1Oc2c(NC(=O)C3CCCCC3)cccc2C(=O)N([C@H](C)CO)C[C@@H]1C,12.4% (inactive)
7,COc1ccc(-c2cc(C(=O)N(C)CC(=O)Nc3ccccc3Cl)c3ccccc3n2)cc1OC,22.9% (inactive)
8,CN1CCN(c2ccc(NC(=O)c3cc(Cl)c4c(c3)OCCO4)cc2)CC1,-18.8% (inactive)
9,ONC(=Nc1ccc(Cl)cc1)c1ccccc1Cl,9.7% (inactive)
10,Cc1ccc2occ(/C=N/NC(=O)c3ccccc3C)c(=O)c2c1,71% (active)
11,Cc1ccc(S(=O)(=O)/N=C2\C=C(NS(=O)(=O)c3ccc(C)cc3)C(=O)c3ccccc32)cc1,68.9% (active)
12,O=S(=O)(Nc1ccc(OC(F)(F)F)cc1)c1cccc2nonc12,-3.9% (inactive)
13,CC1(C)O[C@@H]2CC3C4C[C@H](F)C5=CC(=O)C=CC5(C)C4C(O)CC3(C)[C@]2(C(=O)CO)O1 (some centres undefined),71.8% (active)
14,CN1CCN(c2cc(=O)n(-c3ccc(Cl)cc3)c(=O)[nH]2)CC1,16.6% (inactive)
15,CC(C)Cc1oc(C(=O)O)cc1CN,0.9% (inactive)
16,COc1cccc2sc(N(CCCN(C)C)C(=O)CCS(=O)(=O)c3ccccc3)nc12,88.4% (active)
17,O=C(O)CSc1nccc2ccccc12,-3.7% (inactive)
18,Cc1cc(NS(=O)(=O)c2ccccc2)no1,-1.3% (inactive)
19,CCCCC(CC)CNCc1cccn1CCN1CCOCC1 (centres undefined),-18.7% (inactive)
20,COC(=O)c1ccc(C(=O)Nc2cc(Cl)ccc2Cl)cc1NC(=O)c1ccccc1C,54% (active)
21,CCS(=O)(=O)c1ccc(C(=O)NC)c(Cl)c1Cl,4.1% (inactive)
22,COc1cccc(CC(=NO)c2cccc(OC)c2)c1,11.3% (inactive)
23,Cc1cccc(CN2CCC(CNC(=O)Nc3ccc(F)c(Cl)c3)CC2)c1,-7.6% (inactive)
24,O=C(NNC(=O)c1ccc(-n2cncn2)c([N+](=O)[O-])c1)c1ccccc1,14.4% (inactive)

row,SMILES,inhibition
1,CC(=O)OCC(=O)C1(O)CCC2C3CC(C)C4=CC(=O)CCC4(C)C3C(O)CC21C (centres undefined),73% (active)
2,O=C(/C(=C/c1cccc(Cl)c1)c1nc2ccccc2[nH]1)c1ccccc1,82.3% (active)
3,O=[N+]([O-])c1ccc(Oc2ccc(F)cc2Br)c2ccncc12,65% (active)
4,CN1CCCN(C(=O)C2CCCCC2)CC1,-5.1% (inactive)
5,CC(C)CCNC(=O)c1[nH]c(C(F)(F)F)nc1-c1ccccc1,-2.1% (inactive)
6,COc1ccc(CN(C)C(=O)c2cc(-c3ccc(C)cc3C)nc3ccccc23)c(OC)c1OC,67.1% (active)
7,COc1ccc(-c2[nH]ncc2CN(C)Cc2cccnc2)c(F)c1,14.6% (inactive)
8,COc1cccc(CC(=O)N2CCCC(CCC(=O)N3CCN(c4ccccn4)CC3)C2)c1 (centres undefined),12.7% (inactive)
9,c1ccc(-n2cccc2)c(N2CCCCC2)c1,5.6% (inactive)
10,O=C(c1cccnc1)N(Cc1ccccc1)C(=O)c1cccnc1,11.6% (inactive)
11,COc1ccccc1/C=C/CN1CCC(CO)(Cc2ccccc2)CC1,20.7% (inactive)
12,Cc1nnc(NC(=O)CCC(=O)N2CCC(C)CC2)s1,8.8% (inactive)
13,CCN(CC)C(=O)N1CCN(C(=O)c2ccc(C)cn2)CC1,7.5% (inactive)
14,COc1cccc(C(=O)Nc2nnc(S(=O)(=O)N3CCOCC3)s2)c1,-7.5% (inactive)
15,Cc1ccc(CS(=O)(=O)c2ncc(Cl)c(C(=O)Nc3nnc(C)s3)n2)cc1,92.5% (active)
16,CCc1nc2c(OCCc3cccc(OC)c3)cccn2c1N(C)C(=O)c1ccc(C)cc1,5.8% (inactive)
17,CC1=C(C)CC(C(=O)NNC(=O)c2ccccc2O)C(C(=O)O)C1 (centres undefined),-2.9% (inactive)
18,Brc1ccc2ncnc(NCc3cccnc3)c2c1,57% (active)
19,CC(=O)NS(=O)(=O)c1ccccc1,10.6% (inactive)
20,Cc1ccc(C(O)c2ncc(-c3ccccc3F)[nH]2)cc1F (centres undefined),-1.5% (inactive)
21,COc1cc(OC)cc(C(=O)N[C@H](C(=O)Nc2nc3ccccc3[nH]2)C(C)C)c1,64.3% (active)
22,CCOC(=O)C(C(=O)c1ccccc1)C(c1ccccc1)c1nccc2ccccc12 (centres undefined),50.6% (active)

# Source: PubChem BioAssay AID588850 (Sanford-Burnham Center for Chemical Genomics, 2011)
